In PubChem BioAssay:
A number with no mark means an inactive call. Activity calls are given as the source filed them. Cut-off read from the data, not from the text of the source, unless noted: active = inhibition above about 36%; inactive = the rest.

What was measured:
[1] = test system: transactivating tegument protein VP16 (Human herpesvirus 1); experiment: compounds suppressing VP16-driven luciferase signal – cell-based, luminescence, single concentration, counter-screen for SRC2 inhibitor project (AID 652007); conditions: cell-based VP16 transactivation luciferase reporter, at 8.9 µM, hits give high values
[2] = target: Nuclear receptor coactivator 2 (Homo sapiens) (UniProt Q15596); experiment: inhibition of GAL4-SRC2 driven luciferase expression – cell-based, luminescence, HEK293, triplicate, confirmation (AID 652008;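 active = mean inhibition above 46.5%, the solvent-only control mean plus 3 SD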;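 note: 0% = DMSO-treated cells and 100% = Gossypol at 36 µM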); conditions: HEK293 GAL4-SRC2 luciferase reporter, at 8.9 µM, hits give high values
Sequence of Nuclear receptor coactivator 2 (Homo sapiens) (Q15596 whole entry, looked up, the tested form may be a part): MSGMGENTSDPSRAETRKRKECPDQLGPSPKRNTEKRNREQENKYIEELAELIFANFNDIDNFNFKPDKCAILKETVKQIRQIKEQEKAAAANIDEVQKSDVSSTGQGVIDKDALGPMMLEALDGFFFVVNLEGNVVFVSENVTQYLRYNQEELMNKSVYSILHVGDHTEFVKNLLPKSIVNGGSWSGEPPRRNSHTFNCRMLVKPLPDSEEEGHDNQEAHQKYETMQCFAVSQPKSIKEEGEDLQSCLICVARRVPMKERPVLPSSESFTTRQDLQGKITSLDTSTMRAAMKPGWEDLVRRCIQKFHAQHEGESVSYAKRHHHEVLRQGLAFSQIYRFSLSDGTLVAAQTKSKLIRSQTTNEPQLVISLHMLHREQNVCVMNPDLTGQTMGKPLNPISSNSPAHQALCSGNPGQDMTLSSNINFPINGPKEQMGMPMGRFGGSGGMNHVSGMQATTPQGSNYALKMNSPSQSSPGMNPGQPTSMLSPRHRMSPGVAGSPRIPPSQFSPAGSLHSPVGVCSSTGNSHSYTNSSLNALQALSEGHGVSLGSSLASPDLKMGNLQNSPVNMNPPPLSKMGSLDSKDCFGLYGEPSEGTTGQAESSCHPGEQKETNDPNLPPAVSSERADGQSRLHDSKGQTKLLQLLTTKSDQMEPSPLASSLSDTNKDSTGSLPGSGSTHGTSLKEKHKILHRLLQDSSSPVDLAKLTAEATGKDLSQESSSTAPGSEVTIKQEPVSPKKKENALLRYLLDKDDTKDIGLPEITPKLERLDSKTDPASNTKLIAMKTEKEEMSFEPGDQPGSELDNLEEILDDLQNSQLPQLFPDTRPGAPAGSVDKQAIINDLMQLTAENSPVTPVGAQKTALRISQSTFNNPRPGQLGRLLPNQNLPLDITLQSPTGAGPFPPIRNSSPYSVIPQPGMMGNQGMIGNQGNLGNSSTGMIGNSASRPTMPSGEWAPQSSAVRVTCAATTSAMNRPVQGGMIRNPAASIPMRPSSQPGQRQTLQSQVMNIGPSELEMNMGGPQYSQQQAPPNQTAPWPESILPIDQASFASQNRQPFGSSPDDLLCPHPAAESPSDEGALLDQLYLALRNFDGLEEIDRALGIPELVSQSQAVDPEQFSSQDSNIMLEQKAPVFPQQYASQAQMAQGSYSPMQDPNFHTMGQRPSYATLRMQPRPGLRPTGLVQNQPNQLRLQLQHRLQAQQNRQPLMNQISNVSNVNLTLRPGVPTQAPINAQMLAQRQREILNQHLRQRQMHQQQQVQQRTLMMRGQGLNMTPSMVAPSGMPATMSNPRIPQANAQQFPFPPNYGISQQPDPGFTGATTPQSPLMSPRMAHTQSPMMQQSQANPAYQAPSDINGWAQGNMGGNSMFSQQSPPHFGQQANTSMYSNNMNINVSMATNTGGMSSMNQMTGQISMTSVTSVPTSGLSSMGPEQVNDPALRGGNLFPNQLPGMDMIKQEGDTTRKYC

Compound | inhibition [1] | inhibition [2]
Cc1ccc2nc(-c3cc(N)cc(N)c3)oc2c1 | -8.66% | 38.3%
Cc1cccc(N2CC(C(=O)NC3CCCCCC3)CC2=O)c1C (stereo unspecified) | -3.4% | -3.61%
CC(C)N=C(NS(=O)(=O)c1ccccc1)C(Cl)(Cl)Cl | 7.46% | 28.2%
O=C(NN1CCOCC1)c1ccco1 | -7.57% | -31.5%
CC(C)(C)C(=O)Nc1nnc(CSCc2ccccc2F)s1 | -20.9% | 9.89%
Cc1ccc(C(C)C)c(OCc2ccc(C(=O)N/N=C/c3ccc(C(=O)O)cc3)cc2)c1 | -13.2% | 41.4%
Cc1ccc(S(=O)(=O)NNC(=O)c2sc(=S)n(C)c2C)cc1 | -4.43% | -17.1%
O=C(O)COc1ccc(-c2nccc(-c3ccccn3)n2)cc1 | 20.4% | 79.1% (active)
CC(C)(C)c1nn(-c2ccccc2)c2[nH]c(=O)c(CNc3ccc4c(c3)OCCO4)cc12 | -7.89% | 3.22%
C=CS(=O)(=O)N(Cc1ccc(C)cc1)[C@@H](CO)C(=O)OC | 17.1% | 63.8% (active)
CN1Cc2sc(NC(=S)NC(=O)c3ccccc3)c(C#N)c2CC1(C)C | 20.5% | 58.2% (active)
COc1cc(N(C(C)=O)c2ccc(O)cc2)c2ncccc2c1 | 1.2% | 2.41%
CC(=O)N(CCc1ccccc1)c1ccc2c(c1)C1CC2CCN1C(=O)OCc1ccccc1 (stereo unspecified) | 17% | 18.6%
COc1ccc(NC(=O)Cc2nnc(SCC(=O)Nc3ccc(F)cc3)n2C)cc1 | -17.1% | -24%
CCCc1ncc(CN2CCC(C(=O)Nc3cccc(-c4cscn4)c3)CC2)cn1 | 12.2% | 15.5%
CC(C)(C)c1ccc(/C=C/C(=O)NCCCN2CCOCC2)cc1 | -13.2% | 4.98%
CC1CC(C)(C)Nc2ccc(OC(=O)c3ccco3)cc21 (stereo unspecified) | -46.6% | 46.8% (active)

Compound | inhibition [1] | inhibition [2]
Cc1nc([N+](=O)[O-])c(Br)n1Cc1ccccc1 | 3.69% | 11.9%
Cc1nc2cc(-c3ccccc3)nn2c(C)c1CCC(=O)N1CCN(c2ccccc2)CC1 | 3.67% | 52.6% (active)
CCN(CC)S(=O)(=O)c1cccc(-n2c(O)c(C=Nc3ccccc3C(=O)O)c3ccccc3c2=O)c1 | -0.6% | 21.9%
CCC1CSC(Nc2ccc(C(=O)/C=C/c3ccc(OC)c(OC)c3)cc2)=N1 (stereo unspecified) | 12.8% | 39.9%
COc1ccc(/C=C2\SC(=S)N(CCC(=O)NC3C=CS(=O)(=O)C3)C2=O)cc1 (stereo unspecified) | 3.55% | 62.1% (active)
CCC(C)[C@H](NC(=O)N1CCn2c1nc1ccccc12)C(=O)NCc1ccc(OC)cc1 (stereo partly specified) | -13% | 8.36%
CC(C)(C)c1ccc(-c2n[nH]c(=S)n2C2CCCC2)cc1 | 1.72% | 3.48%
COC(=O)c1ccc2c(=O)[nH]c(COC(=O)c3[nH]c(C)c(C(C)=O)c3C)nc2c1 | -18.3% | 12.3%
C=C1CC2(OC1=O)c1ccccc1CCc1ccccc12 | 49.2% (active) | 29.7%
Cc1cccc(Nc2nc(NCc3ccco3)c3ccccc3n2)c1 | 25.1% | 33.9%
CCc1sc(NC(=O)CN2CCOCC2)nc1-c1ccccc1 | -0.48% | -0.93%
Cc1cc(C)nc(NC(=O)c2c(F)c(F)c(F)c(C(=O)Nc3cc(C)cc(C)n3)c2F)c1 | 19.3% | 48.3% (active)
NS(=O)(=O)c1ccc(NC(=O)COc2ccc(C(=O)c3ccc(F)cc3)cc2)cc1 | -1.97% | -2.94%
O=[N+]([O-])c1cccc2c(N3CCCC3)ccnc12 | 11.7% | -23.4%
COC(=O)[C@]12C[C@H](CC(=O)N3CCCCC3)C(=O)N(Cc3ccco3)C1=C[C@H](C(C)C)O[C@@H]2C1CC1 | -5.52% | -14.3%
CC(C)(C)NC(=O)COC(=O)c1snc(C(=O)NC2CCCCC2)c1N | -7.99% | 8.82%
